From PubChem
NS1 function inh: blocks influenza NS1 protein function; Potency, µM (doses to about 46.1 µM); 270,000 tested, 0.4% active; calls by dose curve; note: actives are rising curves; nearly all actives have a fitted effect of over 50% in size
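A cell-based growth assay was used: compounds that relieve NS1-induced slow growth of budding yeast raise OD600. Assay medium was yeast nitrogen base with ammonium sulphate and -URA supplement, pH 6.0, with 2% galactose.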
Cruzain Triton: blocks cruzain activity in presence of Triton detergent; Potency, µM, hits mostly inhibitors; AID 1478; 200,000 tested, 0.43% active; purified cruzain, Z-FR-AMC fluorescence, 0.01% Triton; P25779; note: nearly all actives have a fitted effect of over 40% in size
Target sequence (P25779 123-467 limits assumed): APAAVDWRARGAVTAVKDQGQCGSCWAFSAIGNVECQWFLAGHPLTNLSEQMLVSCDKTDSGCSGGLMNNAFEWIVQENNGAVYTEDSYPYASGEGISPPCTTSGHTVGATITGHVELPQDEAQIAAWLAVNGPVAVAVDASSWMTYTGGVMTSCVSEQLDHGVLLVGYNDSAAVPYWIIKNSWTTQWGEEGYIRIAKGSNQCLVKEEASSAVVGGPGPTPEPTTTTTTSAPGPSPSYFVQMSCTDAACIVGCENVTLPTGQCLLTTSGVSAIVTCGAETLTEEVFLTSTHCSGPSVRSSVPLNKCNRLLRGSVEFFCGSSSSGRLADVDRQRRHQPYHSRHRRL
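Compounds were screened in titration against cruzain (1.5 nM) with 0.01% Triton X-100 to counter colloidal aggregation. Activity was the AMC fluorescence increase over 60 s after adding 2 uM Z-FR-AMC at pH 5.5.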
Cruzain noTriton: cruzain (T. cruzi) inhibition without detergent; P25779; purified cruzain, Z-FR-AMC fluorescence, no detergent; Potency, µM, actives largely listed as inhibitors; 200,000 tested, 2.3% active; AID 1476; note: nearly all actives have a fitted effect of over 40% in size
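Detergent-free condition (0.00005% Triton X-100) in acetate buffer pH 5.5 with DTT. 1.5 nM enzyme and compound were pre-mixed 15 min, then 2 uM Z-FR-AMC substrate added; reaction progress from fluorescence change between first and third reads (60 s).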
Each line names hits and unclear results; the compound was inactive in the other large screens. The full list was thinned out, with hits kept by preference. Unless noted, calls come from the whole dose curve; as a rule, active = well fitted curve in the direction sought with a large enough effect; inconclusive = small, poorly fitted or top-dose-only effect, or another doubt; inactive = no such curve, though single readings can be large; an effect the other way counts as inactive or inconclusive.

COc1ccc(CNc2ccnc(-c3c(C)noc3C)n2)c(OC)c1	none (no result: NS1 function inh)
COc1ccc(CC(N)C(=O)N[C@H]2[C@@H](O)[C@H](n3cnc4c(N(C)C)ncnc43)O[C@@H]2CO)cc1 (stereo not given in full)	none (no result: NS1 function inh)
N#CCCn1c(=O)c(-c2ccccc2)nc2cnc(Oc3ccccc3)nc21	Cruzain noTriton inconclusive (no result: NS1 function inh)
O=Nc1c(-c2c(O)[nH]c3cc(Br)ccc23)[nH]c2ccccc12	Cruzain noTriton 31.6µM
Cc1ccc(CN2C(=O)C3(c4ccccc42)N(c2cccc(F)c2)C(=O)CS3(=O)=O)cc1 (stereo not given)	Cruzain noTriton 1.58µM (no result: NS1 function inh)
N[C@@H](CSS(=O)(=O)O)C(=O)O	none (no result: NS1 function inh)
CCOc1ccc(NC(=O)CSc2nc(C)c(C(=O)Nc3ccccc3)c(-c3ccc(Cl)cc3)c2C#N)cc1	none (no result: NS1 function inh)
O=C(Cc1csc(Nc2nc(=S)[nH]c3ccccc23)n1)NCc1ccccc1Cl	Cruzain noTriton inconclusive
CCN(c1ccccc1)S(=O)(=O)c1ccc2[nH]cc(C(=O)NCc3ccc(C)cc3)c(=O)c2c1	none (no result: NS1 function inh)
COc1cccc(-c2ccc3c(N)c(C(=O)c4ccc(Cl)cc4)sc3n2)c1	Cruzain noTriton 7.94µM (no result: NS1 function inh)
O=C(CSc1nnc2c(n1)[nH]c1ccc(F)cc12)Nc1ccccc1F	none (no result: Cruzain Triton, Cruzain noTriton)
Cc1c(Br)c([N+](=O)[O-])nn1CCCC(=O)Nc1sc2c(c1C#N)CCC2	none
O=C(/C=C/c1ccco1)NC(=S)Nc1nc(-c2ccc3ccccc3c2)cs1	Cruzain noTriton 3.98µM
COc1ccc(C2C(C#N)=C(N)N(c3cccnc3)C3=C2C(=O)CCC3)cc1Cn1cc([N+](=O)[O-])cn1 (stereo not given)	none
CC1(C)Oc2ccc(/C=C/C(=O)N3CCOCC3)c(O)c2C(N2CCOCC2)C1O (stereo not given)	none
O=C(Nc1nc(-c2ccc(S(=O)(=O)N3CCOCC3)cc2)cs1)c1ccccc1	none
Cc1ccc(C(=O)c2cnc3ccccc3c2-c2ccccc2)cc1	none
CCc1cccc(NC(=O)C(Cc2ccccc2)n2cccc2)c1 (stereo not given)	none (no result: NS1 function inh)
Cn1c(=O)c(-c2cccc(F)c2)nc2cncnc21	none (no result: NS1 function inh)
Cc1cc(O)c(NC(=S)NC(=O)c2ccc(-c3ccc(Cl)cc3)o2)cc1C	Cruzain noTriton 15.8µM
Cc1nn(-c2ccccc2)c(OC(=O)c2ccccc2Br)c1S(=O)(=O)c1ccccc1	none (no result: NS1 function inh)
CCC(=O)CCC(=O)c1ccc2ccccc2c1	none
COc1ccc(OC)c(NC(=O)CC2SC(=Nc3ccccc3)N(CCc3ccccn3)C2=O)c1 (stereo not given)	Cruzain noTriton inconclusive
Cc1csc(/N=C/c2ccc([N+](=O)[O-])cc2)n1	Cruzain noTriton 20µM
O=C(/C=C/c1ccco1)NC(=S)Nc1nc(-c2ccc(Cl)cc2)cs1	Cruzain noTriton 5.01µM
N#Cc1ccc2c(c1)C[C@]1(CCCCN3C(=O)c4ccccc4C3=O)Oc3c(c(=O)oc4ccccc34)C2O1	none (no result: Cruzain Triton, Cruzain noTriton)
COc1ccc(C2C(C#N)=C(N)N(c3ccccc3)C3=C2C(=O)CCC3)cc1Cn1cc([N+](=O)[O-])cn1 (stereo not given)	Cruzain noTriton 20µM
COc1ccc(C(=O)c2sc3nc(-c4ccccc4)ccc3c2N)cc1	Cruzain noTriton inconclusive
O=C(Nc1ccc(/C=C/c2nc3ccccc3o2)cc1)c1c(F)cccc1F	Cruzain noTriton 10µM
COc1ccc(-c2cn3c(n2)sc2cc(C(=O)NCCC4=CCCCC4)ccc23)cc1	none (no result: NS1 function inh)
CCOc1ccccc1NC(=O)C(NS(=O)(=O)c1ccc2c(c1)CCC(=O)N2)c1ccccc1 (stereo not given)	Cruzain noTriton inconclusive (no result: NS1 function inh)
CCOc1ccc(S(=O)(=O)N2CCc3ccccc3C2)cc1	none
Cc1cccc(Oc2coc3cc(OC(=O)c4cc5ccccc5oc4=O)ccc3c2=O)c1	Cruzain noTriton 5.01µM
Cc1nc2cnc(Nc3ccccc3)nc2n(CCc2ccccc2)c1=O	none (no result: NS1 function inh)
CC(C)C[C@@H](CC(=O)N[C@H](CC(=O)N[C@@H]1CCCC[C@H]1C(=O)N[C@H](CC(=O)N[C@@H](CCC(=O)O)CC(=O)O)CC(C)C)C(C)C)NC(=O)[C@@H]1CNCC[C@H]1N	none (no result: NS1 function inh)
Cc1c(Br)c([N+](=O)[O-])nn1CC(=O)Nc1sc2c(c1C(=O)OC(C)C)CCCC2	Cruzain noTriton 12.6µM
CC(=O)OC/C=C(C)/C=C/C=C(C)/C=C/C1=C(C)CCCC1(C)C	Cruzain noTriton inconclusive (no result: NS1 function inh)
O=C(/C=C/c1ccccc1)c1ccc(NC2=NCCCS2)cc1	Cruzain noTriton inconclusive
Cc1cnc(Nc2nc3ccccc3o2)nc1C(=O)Nc1cccc(C(F)(F)F)c1	none
COCCOC(=O)c1c(-c2ccccc2)c(-c2ccccc2)nn(C)c1=O	none (no result: NS1 function inh)
COc1ccc(CNC(=O)c2cc(Nc3ccccc3C)nc3ccccc23)cc1	Cruzain noTriton 25.1µM (no result: NS1 function inh)
Cc1cccc(NC(=O)N[C@@H]2N=C(c3ccccc3)c3ccccc3N(CC(=O)c3ccccc3C)C2=O)c1	Cruzain noTriton 31.6µM (no result: NS1 function inh)
C[N+](C)(C)CCCSc1nc2ccccc2[nH]1	none
CN1C(=O)C2(c3ccccc31)N(c1ccc(F)c(Cl)c1)C(=O)CS2(=O)=O (stereo not given)	Cruzain noTriton inconclusive (no result: NS1 function inh)
Cc1ccc(C(=O)NCc2ccc3c(c2)OCO3)cc1S(=O)(=O)N1CCOCC1	none
O=C(Nc1ccc(/C=C/c2nc3ccccc3o2)cc1)c1cccc(C(F)(F)F)c1	Cruzain noTriton 7.94µM
O=C(CSc1nnc2c3ccccc3c3ccccc3c2n1)Nc1ccccc1	Cruzain noTriton 3.98µM
Cc1ccc(C)c([C@@H]2NC(=O)c3ccccc3N2)c1	none
Nc1ccccc1-c1ccccc1	none (no result: NS1 function inh)
N#Cc1c(-c2ccco2)cc(-c2ccccc2)[nH]c1=O	none (no result: Cruzain Triton, Cruzain noTriton)
CCC(C(=O)Nc1cc(-c2nc3cccnc3s2)ccc1C)c1ccccc1 (stereo not given)	Cruzain noTriton inconclusive (no result: NS1 function inh)
Cc1ccc(-c2nnc3ccccc3c2C(=O)Nc2ccccc2F)cc1	Cruzain noTriton 25.1µM (no result: NS1 function inh)
CNC(=O)c1cnc2sc(N3CCCCCC3)nn2c1=O	none (no result: NS1 function inh)
COc1ccc(CNC(=O)c2cc(Nc3ccc(C)cc3C)nc3ccccc23)cc1	none (no result: NS1 function inh)
CCOc1ccc(S(=O)(=O)c2c(C(=O)c3ccccc3)cnc3cc4c(cc23)OCCO4)cc1	NS1 function inh inconclusive, Cruzain noTriton 31.6µM
C[C@H]1[C@H](O)[C@@H](C)C=CC=CC=CC=CC=CC=CC=C[C@H](O[C@@H]2O[C@@H](C)[C@H](O)[C@@H](N)[C@@H]2O)C[C@@H]2O[C@](O)(C[C@@H](O)C[C@@H](O)[C@@H](O)CC[C@@H](O)C[C@@H](O)CC(=O)O[C@H]1C)C[C@H](O)[C@H]2C(=O)O	none
Nc1cc(C(=O)OCC(=O)NCc2ccc(F)cc2)ccc1Cl	NS1 function inh inconclusive
Oc1c(Cl)cc(Cl)cc1Cl	none (no result: NS1 function inh, Cruzain noTriton)
CCc1ccc(S(=O)(=O)c2c(C(=O)c3ccc(C)c(C)c3)cnc3ccccc23)cc1	Cruzain noTriton 12.6µM (no result: NS1 function inh)
COC(=O)Cn1c(=O)c2cccn2c2ccc(F)cc21	none (no result: NS1 function inh)
Cc1cc(=O)oc2cc(OCC(=O)NCCN3CCOCC3)ccc12	none (no result: Cruzain Triton, Cruzain noTriton)
CC(C)(C)c1ccc(S(=O)(=O)NCc2ccc3c(c2)CCN3C(=O)c2ccccc2)cc1	Cruzain noTriton inconclusive (no result: NS1 function inh)
O=C(NC(=S)Nc1ccc(NC(=O)c2cccs2)cc1)c1cc2ccccc2o1	Cruzain noTriton inconclusive
O=C(NCCc1ccccc1)c1cccc(Br)n1	Cruzain noTriton inconclusive (no result: NS1 function inh)
O=C(Nc1ncccc1O)c1cccc(S(=O)(=O)N2CCc3ccccc32)c1	none
